About 79,000 compounds went through this panel and 15% of them were active in at least one assay; those are over-represented in the sample as a whole. Activity calls are given as the source filed them. Cut-off read from the data, not from the text of the source: active = growth inhibition above about 70%; inactive = the rest.
Experiments:
[1] = NCI Yeast Anticancer Drug Screen. Data for the rad52 strain (AID 147);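 note: 0% = growth of vehicle-treated control cultures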; conditions: S. cerevisiae rad52 mutant growth inhibition, stronger effect = higher value
Procedure, shortened: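 Yeast strain carrying a DNA damage repair alteration was exposed to test compounds. Growth inhibition was measured relative to vehicle-treated controls.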

[2] = NCI Yeast Anticancer Drug Screen. Data for the wt1 strain (AID 149);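 note: 0% = growth of vehicle-treated wt1 cultures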; conditions: S. cerevisiae wt1 strain (SPY 50644) growth inhibition, stronger effect = higher value
Procedure, shortened: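 Yeast wt1 strain exposed to compounds; growth inhibition measured relative to vehicle-treated controls.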

[3] = NCI Yeast Anticancer Drug Screen. Data for the rad50EPP+ strain (AID 151);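 note: 0% = growth of vehicle-treated control cultures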; conditions: S. cerevisiae rad50 mutant strain, stronger effect = higher value
Procedure, shortened: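 Yeast strain carrying rad50 alteration (rad50EPP+) exposed to compounds; growth inhibition measured relative to vehicle-treated controls.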

[4] = NCI Yeast Anticancer Drug Screen. Data for the mgt1 strain (AID 153); conditions: S. cerevisiae mgt1 mutant growth inhibition, stronger effect = higher value
Procedure, shortened: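 Yeast mgt1 strain (DNA repair/cell-cycle alteration panel) exposed to compounds; growth inhibition measured relative to vehicle-treated controls.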

[5] = NCI Yeast Anticancer Drug Screen. Data for the rad50 strain (AID 155);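 note: 0% = growth of vehicle-only cultures of the same strain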; conditions: S. cerevisiae rad50 strain growth inhibition, stronger effect = higher value
Procedure, shortened: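 Yeast carrying a defined DNA repair defect were exposed to test compounds, and growth was compared with vehicle-treated controls to give percent inhibition.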

[6] = NCI Yeast Anticancer Drug Screen. Data for the mec2-1 strain (AID 157); conditions: S. cerevisiae mec2-1 strain, stronger effect = higher value
Procedure, shortened: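 mec2-1 yeast strain, carrying an alteration in DNA damage repair or cell cycle control, was exposed to compounds; growth inhibition was measured relative to vehicle-treated controls.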

[7] = NCI Yeast Anticancer Drug Screen. Data for the rad14 strain (AID 159);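 note: 0% = growth of vehicle-treated control cultures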; conditions: S. cerevisiae rad14 strain growth inhibition, stronger effect = higher value
Procedure, shortened: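 Yeast cells carrying a defined DNA-repair defect were exposed to compounds, and growth inhibition was calculated relative to vehicle-treated control cultures.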

[8] = NCI Yeast Anticancer Drug Screen. Data for the sgs1 mgt1 strain (AID 161);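 note: 0% = growth of cultures given vehicle only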; conditions: S. cerevisiae sgs1 mgt1 strain, stronger effect = higher value
Procedure, shortened: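 Percent growth inhibition was derived by comparing compound-exposed mutant yeast with vehicle-exposed cultures. The strain carries alterations in DNA damage repair.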

[9] = NCI Yeast Anticancer Drug Screen. Data for the CLN2oe strain (AID 163);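 note: 0% = growth of vehicle-only control cultures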; conditions: S. cerevisiae CLN2oe strain, stronger effect = higher value
Procedure, shortened: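 Yeast cells carrying a defined cell-cycle control alteration were exposed to test compounds. Growth inhibition was scored against vehicle-treated control cultures.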

[10] = NCI Yeast Anticancer Drug Screen. Data for the bub3 strain (AID 167); conditions: S. cerevisiae bub3 mutant strain, stronger effect = higher value
Procedure, shortened: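 Compounds were applied to a genetically altered yeast strain carrying a cell-cycle control defect. Growth inhibition was scored against vehicle-treated controls.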

[11] = NCI Yeast Anticancer Drug Screen. Data for the wt2 strain (AID 169);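 note: 0% = growth of vehicle-treated yeast cultures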; conditions: S. cerevisiae wt2 strain growth inhibition, stronger effect = higher value
Procedure, shortened: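 Yeast cells were exposed to test compounds, and growth inhibition was measured relative to vehicle-treated controls.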

[12] = NCI Yeast Anticancer Drug Screen. Data for the sgs1 strain (AID 173);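 note: 0% = growth of vehicle-only control cultures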; conditions: S. cerevisiae sgs1 mutant, stronger effect = higher value
Procedure, shortened: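 Yeast mutant strains carrying defined defects in DNA damage repair or cell cycle control were exposed to test compounds. Growth inhibition was scored against vehicle-treated controls.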

[13] = NCI Yeast Anticancer Drug Screen. Data for the mlh1 rad18 strain (AID 175); conditions: S. cerevisiae mlh1 rad18 strain growth inhibition, stronger effect = higher value
Procedure, shortened: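 Growth inhibition of the yeast strain was measured after compound exposure and expressed relative to vehicle-treated controls. The strain carries defined defects in DNA damage repair.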

[14] = NCI Yeast Anticancer Drug Screen. Data for the rad18 strain (AID 177); conditions: S. cerevisiae rad18 mutant growth inhibition, stronger effect = higher value
Procedure, shortened: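 Yeast carrying a defined DNA damage repair alteration were exposed to compounds. Growth inhibition was expressed relative to vehicle-treated controls.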

[15] = NCI Yeast Anticancer Drug Screen. Data for the cln2 rad14 strain (AID 165);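 note: 0% = growth equal to vehicle treated cultures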; conditions: S. cerevisiae cln2 rad14 strain, stronger effect = higher value
Procedure, shortened: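 Yeast carrying cln2 and rad14 alterations (cell cycle control and DNA damage repair) were exposed to compounds. Growth inhibition was measured against vehicle-treated controls.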

[16] = NCI Yeast Anticancer Drug Screen. Data for the mlh1 strain (AID 171);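 note: 0% = growth of vehicle-treated control cultures of the same strain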; conditions: S. cerevisiae mlh1 strain growth inhibition, stronger effect = higher value
Procedure, shortened: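 Yeast carrying a defined genetic alteration in DNA damage repair or cell cycle control were exposed to test compounds. Growth inhibition was measured relative to vehicle-treated controls.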

[17] = at 5.0 µM (retest, dose inferred, filed as 0.5)
[18] = at 50.0 µM (retest, dose inferred, filed as 5.0)

Measured: growth inhibition

C=C(C(=C)n1nnc(C(=O)OC)c1C(=O)OC)n1nnc(C(=O)OC)c1C(=O)OC
inactive: [1]; at 1.2 µM 0% | [1]; at 3.7 µM 2% | [1]; at 11.0 µM 3% | [1]; at 33.0 µM 0% | [1]; at 100.0 µM 0% | [2]; at 1.2 µM -1% | [2]; at 3.7 µM 0% | [2]; at 11.0 µM 1% | [2]; at 33.0 µM 0% | [2]; at 100.0 µM 1% | [3]; at 1.2 µM 0% | [3]; at 3.7 µM -1% | [3]; at 11.0 µM -1% | [3]; at 33.0 µM -2% | [3]; at 100.0 µM 0% | [4]; at 1.2 µM 0% | [4]; at 3.7 µM 5% | [4]; at 11.0 µM 0% | [4]; at 33.0 µM -1% | [4]; at 100.0 µM -3% | [5]; at 1.2 µM 0% | [5]; at 3.7 µM 1% | [5]; [17] 3% | [5]; at 11.0 µM 0% | [5]; at 33.0 µM 0% | [5]; [18] 2% | [5]; at 50.0 µM 27.1% | [5]; at 100.0 µM -2% | [6]; at 1.2 µM -5% | [6]; at 3.7 µM -5% | [6]; [17] -1% | [6]; at 11.0 µM -3% | [6]; at 33.0 µM -2% | [6]; [18] -1% | [6]; at 50.0 µM 51.9% | [6]; at 100.0 µM -5% | [7]; at 1.2 µM 1% | [7]; at 3.7 µM 3% | [7]; at 11.0 µM 3% | [7]; at 33.0 µM 3% | [7]; at 100.0 µM 1% | [8]; [17] 10% | [8]; [18] -3% | [8]; at 50.0 µM 51% | [9]; at 1.2 µM -2% | [9]; at 3.7 µM -1% | [9]; at 11.0 µM -4% | [9]; at 33.0 µM 0% | [9]; at 100.0 µM -4% | [10]; at 1.2 µM -1% | [10]; at 3.7 µM -3% | [10]; [17] 2% | [10]; at 11.0 µM -3% | [10]; at 33.0 µM -5% | [10]; [18] 2% | [10]; at 50.0 µM 66.4% | [10]; at 100.0 µM -4% | [11]; at 1.2 µM -1% | [11]; at 3.7 µM -1% | [11]; at 11.0 µM 1% | [11]; at 33.0 µM -1% | [11]; at 100.0 µM 0% | [12]; at 1.2 µM 0% | [12]; at 3.7 µM -1% | [12]; at 11.0 µM -2% | [12]; at 33.0 µM 0% | [12]; at 100.0 µM 0% | [13]; [17] -2% | [13]; [18] 48% | [13]; at 50.0 µM 59.5% | [14]; at 1.2 µM 0% | [14]; at 3.7 µM 0% | [14]; at 11.0 µM 1% | [14]; at 33.0 µM 0% | [14]; at 100.0 µM -1%

COc1ccc(C2C3=C(COC3=O)OC(C)(C)Oc3cc4c(cc32)OCO4)cc1OC (stereo not given)
active: [1]; at 100.0 µM 93% | [2]; at 100.0 µM 94% | [4]; at 100.0 µM 94% | [5]; [18] 91% | [5]; at 50.0 µM 97% | [5]; at 100.0 µM 90% | [6]; at 50.0 µM 96.1% | [6]; at 100.0 µM 95% | [7]; at 100.0 µM 91% | [9]; at 100.0 µM 90% | [15]; at 50.0 µM 91.6% | [10]; [18] 86% | [10]; at 50.0 µM 96.3% | [10]; at 100.0 µM 88% | [11]; at 100.0 µM 90% | [16]; at 100.0 µM 94% | [12]; at 100.0 µM 94% | [13]; [18] 96% | [13]; at 50.0 µM 97.5% | [14]; at 100.0 µM 94%
inactive: [1]; at 1.2 µM 17% | [1]; at 3.7 µM 19% | [1]; at 11.0 µM 11% | [1]; at 33.0 µM 47% | [2]; at 1.2 µM 9% | [2]; at 3.7 µM 10% | [2]; at 11.0 µM 13% | [2]; at 33.0 µM 23% | [3]; at 1.2 µM 5% | [3]; at 3.7 µM 4% | [3]; at 11.0 µM 4% | [3]; at 33.0 µM 4% | [3]; at 100.0 µM 12% | [4]; at 1.2 µM 27% | [4]; at 3.7 µM 26% | [4]; at 11.0 µM 31% | [4]; at 33.0 µM 54% | [5]; at 1.2 µM 15% | [5]; at 3.7 µM 26% | [5]; [17] 0% | [5]; at 11.0 µM 33% | [5]; at 33.0 µM 57% | [6]; at 1.2 µM 25% | [6]; at 3.7 µM 29% | [6]; [17] 9% | [6]; at 11.0 µM 33% | [6]; at 33.0 µM 58% | [6]; [18] 65% | [7]; at 1.2 µM 11% | [7]; at 3.7 µM 5% | [7]; at 11.0 µM 5% | [7]; at 33.0 µM 30% | [9]; at 1.2 µM 11% | [9]; at 3.7 µM 17% | [9]; at 11.0 µM 10% | [9]; at 33.0 µM 18% | [15]; [17] -1% | [15]; [18] 57% | [10]; at 1.2 µM -47% | [10]; at 3.7 µM -56% | [10]; [17] -9% | [10]; at 11.0 µM -33% | [10]; at 33.0 µM 24% | [11]; at 1.2 µM 5% | [11]; at 3.7 µM 2% | [11]; at 11.0 µM 8% | [11]; at 33.0 µM 26% | [16]; at 1.2 µM -11% | [16]; at 3.7 µM 0% | [16]; at 11.0 µM 6% | [16]; at 33.0 µM 57% | [12]; at 1.2 µM 37% | [12]; at 3.7 µM 23% | [12]; at 11.0 µM 27% | [12]; at 33.0 µM 61% | [13]; [17] -1% | [14]; at 1.2 µM -4% | [14]; at 3.7 µM 5% | [14]; at 11.0 µM 7% | [14]; at 33.0 µM 41%

— PubChem BioAssay (NCI)
